Rab9 prom act – activates the Rab9 promoter; Potency, µM (top dose mostly 9.22 µM), for inactives: top-dose activation, negative = inhibition, most hits filed as activators; AID 485297; 2.8% of 320,000 active; Huh7 Rab9 promoter-luciferase reporter, luminescence, 24 h; note: % of control where 0% means no effect; nearly all actives have a fitted effect of over 60% in size
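Luminescence read-out: Huh7 cells stably expressing Rab9-luciferase, treated 24 h with compound at 37 °C, then lysed with luciferase reagent for 10 min at ambient before reading.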
NPC1 promoter act – NPC1 promoter activation; Huh7 NPC1 promoter luciferase reporter, 24 h; Potency, µM (series often up to 9.22 µM), for inactives: at the top dose activation, hits mostly activators; 2.4% of 320,000 active; AID 485313; note: % of control where 0% means no effect; nearly all actives have a fitted effect of over 60% in size
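In 1536-well qHTS, Huh7 cells harboring an NPC1 promoter–luciferase construct received compound for 24 h; activation was quantified by luminescence following luciferase reagent addition.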
ELG1 repair inh – blocks ELG1-dependent DNA repair in HEK293T cells | HEK293T ELG1-luciferase reporter, luminescence, 16 h; DNA damage induced by 5-fluorouridine | Potency, µM (top dose mostly 46.1 µM), inactives show at the highest dose activity change, negative = inhibition, most hits filed as inhibitors | 2.3% of 330,000 active | AID 504467; note: % is set by controls: 0 for no effect and ±100 for the full control effect; nearly all actives have a fitted effect of over 55% in size
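Luminescence from the luciferase reporter, measured 30 min after ONE-Glo reagent at room temperature, was the read-out. Beforehand, 2,000 cells per well were exposed for 16 hr at 37 °C to 5-fluorouridine together with compound or vehicle.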
SMN2 splice up – increases expression of the SMN2 splice variant. HEK293 SMN2-luciferase splicing reporter, luminescence, 30-36 h. Potency, µM (highest dose often 46.1 µM), for the others: at the top dose activity change, positive = activation, usual class: activators. 2.8% of 210,000 active; note: % of control where 0% means no effect; nearly all actives have a fitted effect of over 55% in size
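HEK293 cells carry an SMN2 […]–luciferase reporter in which exon 7 inclusion puts luciferase in frame. Cells were plated 10-12 h before compound addition, then incubated 30-36 h at 37C. ONE-Glo luminescence was read; sodium butyrate at 4.5 mM final served as control.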
ELG1 genotoxic – induces genotoxicity in HEK293T cells with luciferase-tagged ELG1 | Potency, µM (titrated, usually from 46 µM), without a hit: top-dose activity change, positive = activation, hits mostly activators | 1.3% of 330,000 active | HEK293T ELG1-luciferase reporter, luminescence, 16 h; note: % of control where 0% means no effect; nearly all actives have a fitted effect of over 60% in size
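Genotoxic stress is detected as increased luminescence from luciferase-tagged ELG1 in HEK293T cells, measured with ONE-Glo after a 16 hr treatment at 37 °C.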
FLuc modulator – firefly luciferase modulation, counter-screen for miR-21 project | P08659 | purified FLuc, Km substrates, luminescence inhibition | Potency, µM (doses to about 57.5 µM), inactives show at the top dose activity change, negative = inhibition, hits mostly inhibitors | 6.9% of 360,000 active | AID 588342;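 note: plate controls were vehicle for no effect and reference inhibitor for full effect; nearly all actives have a fitted effect of over 55% in size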
Target sequence (P08659 whole entry, looked up): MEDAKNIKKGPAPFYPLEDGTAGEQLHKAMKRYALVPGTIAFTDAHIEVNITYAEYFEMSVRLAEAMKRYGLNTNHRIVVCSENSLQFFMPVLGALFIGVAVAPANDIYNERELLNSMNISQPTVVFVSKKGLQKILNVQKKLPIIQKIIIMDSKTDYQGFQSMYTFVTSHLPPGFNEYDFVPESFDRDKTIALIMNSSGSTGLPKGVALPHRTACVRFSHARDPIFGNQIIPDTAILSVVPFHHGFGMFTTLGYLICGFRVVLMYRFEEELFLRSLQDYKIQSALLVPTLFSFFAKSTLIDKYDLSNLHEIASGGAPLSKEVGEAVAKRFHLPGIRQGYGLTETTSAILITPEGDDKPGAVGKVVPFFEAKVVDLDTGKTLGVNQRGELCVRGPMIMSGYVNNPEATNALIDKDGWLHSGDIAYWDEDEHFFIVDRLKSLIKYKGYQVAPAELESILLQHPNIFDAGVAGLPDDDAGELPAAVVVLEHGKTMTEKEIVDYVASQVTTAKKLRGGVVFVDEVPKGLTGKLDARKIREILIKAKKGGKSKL
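Biochemical qHTS of compounds, final roughly 60 µM downward over six points, against 10 nM purified firefly luciferase using Km concentrations of substrates (10 uM D-luciferin, 10 uM ATP) in Tris acetate pH 7.5 buffer; luminescence output.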
Numbers without * were called inactive; ? = inconclusive; / = no result shown; ! = a repeat was not active; [ ] = another dose, or the depositor's remark. This is a sample that favours compounds with a hit; in the whole collection about 9.4% have one here. Calls come from the whole dose curve; as a rule, active = well fitted curve in the direction sought with a large enough effect; inconclusive = small, poorly fitted or top-dose-only effect, or another doubt; inactive = no such curve, though single readings can be large; an effect the other way counts as inactive or inconclusive. Potency is the fitted concentration of half-maximal effect.

SMILES	Rab9 prom act	NPC1 promoter act	ELG1 repair inh	SMN2 splice up	ELG1 genotoxic	FLuc modulator
CN(C)C(=O)COc1ccc2cc(-c3ccccc3)c(=O)oc2c1	2µM*	3.98µM*	?	17.8µM*	?	?
C/C(=N\NC(=O)c1cc2c(s1)CCC(C)C2)c1ccncc1 (centres undefined)	13.0%	3.3%	17.7%	26.6%	7.5%	9.53µM*
Cc1ncsc1CCOC(=O)c1cccc([N+](=O)[O-])c1	-5.3%	-2.0%	7.2%	5.2%	1.3%	19µM*!
Cc1ccc(/C=C2/CCc3c([nH]c4ccccc34)C2=O)cc1	0.447µM*	0.501µM*	?	6.31µM*	?	0.757µM*
O=S(=O)(N/N=C\c1ccc2c(c1)OCO2)c1ccccc1	0.1%	-0.5%	8.9%	/	7.8%	21.3µM*
O=[N+]([O-])c1ccc2c(c1)N([O-])C1(CCCCC1)[N+]2=O	10.3%	-0.4%	1.4%	/	2.4%	15.1µM*
O=C(CSc1ncc(-c2ccccc2)[nH]1)Nc1ccccc1F	24.9%	18.3%	?	10.3%	?	26.9µM*
CCCCNC(=O)c1ccc2nc(-c3ccco3)c(-c3ccco3)nc2c1	3.9%	1.9%	-24.0%	-8.8%	0.8%	?
COc1ccc(OCc2cc(C(=O)N(C)Cc3cc(C)no3)no2)c(Cl)c1	3.98µM*	2.82µM*	?	/	?	6.01µM*
O=C(c1ccc2c(=O)n(CCc3ccccc3)c(=O)[nH]c2c1)N1CCN(c2ccccc2)CC1	0.5%	-3.8%	-5.0%	/	-8.7%	2.5%
O=c1c2c3c(sc2ncn1/N=C/c1ccncc1)CCCC3	0.2%	-0.1%	-7.2%	3.6%	-2.0%	?
Cc1ccc2nc(SCc3nc(-c4ccc(Cl)cc4)no3)[nH]c2c1	/	/	/	-61.4%	/	-2.1%
CN1CCN(c2ccc(NC(=O)c3ccc4c(c3)OCO4)cc2)CC1	1.78µM*	2.51µM*	?	?	?	10.7µM*
CCS(=O)(=O)c1ccc(O)c(NC(=O)Nc2ccccc2)c1	3.1%	-0.6%	14.0%	0.9%	0.2%	-27.3%
CCOC(=O)CCCc1ccc(/C(C)=N/NC(N)=S)cc1	-11.5%	-22.7%	9.2µM*	/	-4.8%	-8.0%
CCCCN(Cc1ccccc1)S(=O)(=O)c1ccc2c(c1)CC(C)N2C(=O)CC (centres undefined)	/	/	/	1.6%	/	-14.4%
CC(=O)c1ccc(NC(=O)Nc2ccncc2)cc1	20.3%	1.0%	?	15.3%	12.4%	-26.5%
CCCCOc1ccc(C(=S)N2CCC(C(N)=O)CC2)cc1	4.47µM*	?	?	?	?	23.9µM*
O=C(Nc1ccc(N2CCN(C(=O)c3ccccc3)CC2)cc1)c1ccc2c(c1)OCCO2	-1.1%	-6.8%	14.6µM*	/	-18.0%	?
CCOc1ccc(Nc2n[nH]c(=S)s2)cc1	1.78µM*	2.51µM*	?	/	?	?
CCCC12CN3CC(C)(CN(C1)C3c1ccc(OCc3ccccc3)cc1)C2=O (centres undefined)	/	/	/	-1.7%	/	-6.4%
C#C[C@]1(OC(C)=O)CCC2C3CCC4=CC(=O)CCC4C3CC[C@]21C (some centres undefined)	/	/	/	-1.8%	/	/
O=C(NCCO)Nc1ccc2nc(-c3ccco3)c(-c3ccco3)nc2c1	-11.4%	-5.0%	4.6%	2.6%	0.1%	23.9µM*
COc1ccc2nc(NC(=O)CSc3nccc(C)n3)sc2c1	-2.2%	-0.4%	-24.3%	-40.5%	-10.2%	?
CC(C)(C)NC(=O)c1cccc(NC(=O)c2ccco2)c1	3.5%	-2.8%	8.2%	3.3%	-0.7%	?
SMILES	Rab9 prom act	NPC1 promoter act	ELG1 repair inh	SMN2 splice up	ELG1 genotoxic	FLuc modulator
CC(C)N1C(=O)/C(=C\c2nc3ccccc3c(=O)n2-c2ccccc2)c2ccccc21	3.6%	-1.4%	13µM*	-61.2%	-14.2%	1.4%
COc1cccc(CNC(=O)Cn2c(C)c3cnn(-c4ccccc4)c(=O)c3c2C)c1	/	/	/	-0.4%	/	-8.1%
COc1cccc(-c2noc(C3CC(=O)N(c4ccc(F)cc4)C3)n2)c1OC (centres undefined)	/	/	/	/	/	5.2%
COc1ccc(/C(N)=N/OC(=O)c2cccc([N+](=O)[O-])c2)cc1OC	-1.5%	0.6%	25.6%	-13.2%	?	?
Oc1[nH]c2ccccc2c1N=Nc1ccccc1F	?	?	?	22.4µM*	?	?
CC(=O)Nc1ccc(NC(=O)C(C)Oc2ccc(Cl)cc2Cl)cc1 (centres undefined)	-4.9%	0.7%	9.0%	-8.7%	6.9%	-0.6%
COc1ccc(N=NC2C(=O)N(c3ccccc3)N=C2C)cc1 (centres undefined)	0.5%	19.5%	?	/	-1.8%	19µM*
C(=N\N1CCN(c2ccccn2)CC1)/c1cccc2ccccc12	1.5%	2.3%	?	/	-2.6%	16.9µM*
Fc1ccc2nc3[nH]c4ccccc4c3nc2c1	3.16µM*	3.16µM*	?	15.8µM*	?	1.9µM*
COC(=O)C(Cc1ccccc1)NC(=O)c1ccc(C)cc1 (centres undefined)	4.7%	-4.1%	11.4%	-7.5%	-9.4%	6.01µM*
CCOC(=O)Cn1c(=O)n(CC2CCCO2)c2nc(-c3ccc(C(C)C)cc3)nc(C(N)=O)c21 (centres undefined)	/	/	/	/	/	-3.1%
COc1ccc(CN[C@H](C)C(=O)O)cc1	/	/	/	1.9%[9.22 µM]	/	/
O=C(Nc1ccc(N2CCCCC2)cc1)c1ccc2c(c1)OCCO2	1.41µM*	?	?	-24.5%	3.0%	1.69µM*
Clc1ccc(OCCn2cnc3ccccc32)c(Cl)c1	?	?	?	21.0%	?	26.9µM*
COCCNc1cc(N2CCN(C3CCCCC3)CC2)c2noc3c2c1C(=O)c1ccccc1-3	/	/	/	-5.8%	/	5.6%
CCOC(=O)C(CC)Sc1nc2c(c(=O)[nH]c(=O)n2C)n1CCc1ccccc1 (centres undefined)	16.0%	2.2%	8.2µM*	-1.0%	-2.1%	-11.2%
COc1cccc(C(=O)N2CCN(C(=O)COc3ccc4ccccc4c3)CC2)c1	-2.2%	-4.9%	?	/	-24.3%	6.01µM*
Cc1cc2[nH]c(=O)cc(-c3ccccc3)n2n1	?	?	?	/	?	9.53µM*
COc1ccc(-c2onc(C)c2C)cc1S(=O)(=O)NCc1ccc(C)o1	/	/	/	/	/	-8.9%
Cn1nc(C(=O)NCc2ccccc2)c2ccccc2c1=O	9.1%	-0.3%	?	7.9%	?	-0.7%
O=C(Nc1cc(NC(=O)c2ccccc2Cl)ccc1Cl)c1ccccc1	/	/	/	23.7%	/	12µM*
CCc1ccc(CN(C)C(=O)c2cc(COc3cccc4cnccc34)on2)cc1	-32.3%	-27.8%	?	/	-9.2%	-1.9%
Cc1cccc(N2CCN(C(=O)CN3C(=O)COc4ccc(S(=O)(=O)N5CCCCCC5)cc43)CC2)c1C	/	/	/	-8.8%	/	-10.3%
O=C(c1nn(-c2ccccc2)c(=O)c2ccccc12)N1CCN(c2ccccn2)CC1	-4.2%	0.3%	-19.4%	-1.3%	-0.2%	1.9%
O=C(NCCCN1CCOCC1)c1sc2cc(Cl)ccc2c1Cl	10.2%	9.5%	12.0%	-4.2%	-2.9%	-12.9%
COc1cc(OC)cc(C(=O)Nc2cc(-c3cn4cccnc4n3)ccc2C)c1	-6.7%	1.1%	0.7%	5.7%	6.4%	?
Cc1ccc(O)c(NC(=O)c2cc(-c3ccccc3Cl)on2)c1	?	?	?	/	16.4µM*	?
N/N=C1/c2ccccc2N[C@H]1OC(=O)Nc1ccccc1	/	/	/	21.2%[9.22 µM]	/	/

Source: PubChem (National Center for Advancing Translational Sciences (NCATS))
